A selection: hits, their analogues and other compounds. The true share with any hit is near 1.2%.
MEX-5 binding: C. elegans MEX-5 TCR-2 RNA binding activity | Q9XUB2 | MEX-5/FITC-TCR2 RNA binding, fluorescence polarization; hits give low values | activity score (negative = inhibition of binding), % at 10 µM | 300,000 tested, 0.38% active;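 active means inhibition past about -25% in most replicates, and total fluorescence under double the plate's negative control median, limit read from the data; inconclusive means replicates evenly split on the limit, or fluorescence at least double controls; inactive means too little inhibition in most replicates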;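 further: 0% = DMSO and -100% = 5 µM competing unlabeled TCR2 RNA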
GLD-1 RNA inh: GLD-1-TGE RNA interaction inhibition (C. elegans); Q17339; purified GLD-1 + fluorescein TGE RNA, fluorescence polarization; inhibition, % at 5.96 µM; 320,000 tested, 0.44% active;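 active means percent inhibition above a per-plate cutoff, the plate mean of test compounds plus 3 SD, cut at about 30% in these data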;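 further: 0% = DMSO wells with GLD-1 and probe and 100% = wells lacking GLD-1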
eLon inh: inhibitors of E. coli Lon protease. P0A9M0. AID 602123. inhibition, % at 7.94 µM. 360,000 tested, 0.42% active. purified E. coli Lon protease, fluorescence polarization; in the data active means inhibition above about 13%, passing the limit was not always enough;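 further: 0% = enzyme with probe and DMSO and 100% = no enzyme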
BCLXL inh: inhibitors of human Bcl-xL. Q07817. GST-Bcl-xL / FITC-Bim BH3 peptide fluorescence polarization. inhibition, % at 10.9 µM. 320,000 tested, 0.7% active;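 active means inhibition above the mean of all tested compounds plus 3 SD, cutoff set per campaign, cut at about 30% in these data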;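 further: 0% = DMSO wells and 100% = unlabeled Bim-BH3 peptide competitor; inhibitors lower millipolarization by displacing the labeled peptide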
Target sequence (Q07817 whole entry, looked up): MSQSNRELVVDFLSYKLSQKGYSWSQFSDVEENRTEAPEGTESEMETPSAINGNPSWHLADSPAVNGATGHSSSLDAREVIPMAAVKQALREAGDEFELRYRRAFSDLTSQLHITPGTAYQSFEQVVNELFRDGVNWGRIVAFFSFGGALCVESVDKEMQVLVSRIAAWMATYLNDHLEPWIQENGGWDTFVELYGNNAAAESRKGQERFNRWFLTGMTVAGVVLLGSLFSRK
LANA DNA inh: inhibitors of KSHV LANA C-terminal domain DNA binding; MBP-C-LANA/FAM-LBS DNA binding, fluorescence polarization; 340,000 tested, 0.078% active; inhibition, % at 9 µM;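 active means highest replicate inhibition at or above 60% at 9 µM, even if other replicates fall short; inactive means all replicates below 60% inhibition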;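 further: 0% = neutral control wells and 100% = 4 µM acridine orange control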
Keap1-Nrf2 PPI: inhibitors of human Keap1-Nrf2 protein-protein interaction; Q14145; Keap1 Kelch-Nrf2 peptide fluorescence polarization, 1536-well; inhibition, % at 9.4 µM; 340,000 tested, 0.15% active; in the data active means inhibition above about 12%; inconclusive means no clear call, values can overlap the other calls; inactive means below about 7.3%;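 further: human Keap1 Kelch domain with fluorescein labeled Nrf2 9mer peptide probe; 0% = neutral control wells and 100% = peptide positive control; higher means more block of Keap1 binding to Nrf2 peptide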
eLon confirm: confirmation of E. coli Lon protease inhibitors. shares compounds with eLon inh. purified E. coli Lon, fluorescence polarization. inhibition, % at 7.94 µM. 1,400 tested, 31% active. AID 602230; in the data active means inhibition above about 16%;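 further: 0% = enzyme with probe and DMSO and 100% = no enzyme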
Starred values were filed as active, the others as inactive; u = inconclusive; x = no result shown; + = active, no number.

SMILES | MEX-5 binding | GLD-1 RNA inh | eLon inh | BCLXL inh | LANA DNA inh | Keap1-Nrf2 PPI | eLon confirm
CC(=O)O[C@H]1[C@H](O)[C@H](Oc2c(O)c(C)c3c4c2[C@@H](C)CC[C@@H]4[C@@H](C)C[C@H]3C=C(C)C)O[C@@H](C)[C@H]1O | x | 7 | 1 | x | 1 | -1 | x
COc1ccc(C2=CC(c3ccc(F)cc3)n3nnnc3N2)cc1 (stereo not given) | -4 | 1 | 38* | 4 | 15 | 1 | -13
CCN(CC(=O)NCc1ccc(F)cc1)CC(=O)Nc1ccc(Br)cc1F | x | -2 | 22* | x | -1 | -4 | -2
CCOC(=O)N/N=C/c1ccc(N(CC)CC)cc1O | -5 | -10 | -7 | -6 | 1 | 0 | x
COc1ccc(Cl)cc1N(CC(=O)Nc1ccccc1C(=O)N1CCCC1)S(C)(=O)=O | -2 | -2 | 18* | 3 | -1 | 6 | -6
O=C(C1CCC(=O)N(C2CC2)C1)N(CCO)Cc1ccccc1 (stereo not given) | -1 | -3 | 47* | 5 | 0 | -5 | 0
CC(C)N1CCCC(C)(C(=O)Nc2cccc(Oc3ccccc3)c2)C1 (stereo not given) | x | x | -4 | x | x | x | x
Cc1ccccc1Oc1ccc2c(c1)[C@@H]1C[C@H](N(C)C(=S)Nc3ccc(F)cc3)[C@H]([C@H](C)O)C(=O)N1CC2 | x | x | 6 | x | x | x | x
CC(OC(=O)c1ccc(-n2cnnn2)cc1)C(=O)Nc1ccc(F)c(F)c1F (stereo not given) | x | 1 | -14 | -4 | 2 | -4 | x
O=C1c2ccccc2C(=O)N1SC1CCCCC1 | 1 | 2 | 19* | 6 | 3 | -30 | -65
NC(=O)C[n+]1cccc2ccccc21 | -36* | 16 | 57* | 185* | 19 | u | 40*
C[C@@H](c1ccccc1)N1C[C@@H](COCc2ccccc2)Oc2cc(N3CCC[C@H]3C(N)=O)ccc2S1(=O)=O | x | x | -1 | x | x | x | x
N#Cc1ncccc1CCc1cccc(Cl)c1 | 0 | 0 | -4 | 2 | 1 | 8 | x
O=C(Oc1ccc2c3c(c(=O)oc2c1)CCCC3)c1cccs1 | 3 | 4 | 18* | 2 | 2 | -5 | 25*
CC(=O)Nc1ccc(N2C(=O)c3cccc4c(O)ccc(c34)C2=O)cc1 | -20 | + | + | + | 36 | 2 | +
COc1ccc(NC(=O)COc2ccccc2C(N)=O)cc1S(=O)(=O)N1CCCCC1 | x | x | -1 | x | x | x | x
CCN(CC(=O)Nc1c(F)cccc1F)C(=O)c1cc2ccccc2oc1=O | -2 | -2 | 23* | 1 | -1 | -7 | -2
CCCCC[C@@H](C)N1C[C@@H](COCc2ccccc2)Oc2cc(N3CCC[C@@H]3CO)ccc2S1(=O)=O | x | x | 6 | x | x | x | x
CN(CC1COc2ccccc2O1)C(=O)CCNS(=O)(=O)c1ccc(F)c(Cl)c1 (stereo not given) | x | x | 2 | x | x | x | x
OCC1(Cc2cccc(C(F)(F)F)c2)CCN(Cc2cc3ccccc3o2)CC1 | 1 | 1 | 12* | 5 | 0 | -3 | -7
CCCn1c(NC(=O)CSCC(=O)Nc2cc(C)on2)nc2ccccc21 | -1 | 2 | 22* | -9 | 1 | -2 | -4
CCC(CC)C(=O)OCC(=O)Nc1cccc([N+](=O)[O-])c1 | 3 | 4 | 16* | 0 | -1 | -6 | 2
O=C(Nc1ccccc1)C(=O)Nc1ccc2c(c1)N(C(=O)C1CC1)CCC2 | 3 | -4 | 1 | -5 | 0 | -1 | x
COc1ccccc1Cc1c(C(C)(C)C)nc2c3ccccc3ccn12 | x | x | -16 | x | x | x | x
COc1ccc(N(C)S(=O)(=O)c2cccc(C(=O)OCC(=O)c3c(N)n(C)c(=O)n(C)c3=O)c2)cc1 | x | 5 | 2 | x | -1 | -3 | x
CC1(C)CC(NC(=O)C(F)(F)F)CC(C)(C)N1OC(=O)c1ccco1 | 0 | 0 | 3 | -3 | 0 | 5 | x
Fc1ccc2nc(Nc3ccccc3)sc2c1 | x | -2 | 15* | 6 | -3 | 3 | 6
CCCCCC(C)NC(=O)c1cc(S(=O)(=O)N2CCCCC2)ccc1N1CCOCC1 (stereo not given) | x | 7 | 22* | 5 | 0 | 3 | 6
C[C@H]1NC(=O)[C@]2(C)[C@@H](c3ccccc3)[C@H]3COc4ccccc4[C@H]3N2C1=O | x | x | -13 | x | 2 | 2 | x
CCOc1ccccc1OCC(=O)NN=C1CCCC(=O)C1 | x | 0 | 36* | x | 1 | -5 | 4
